In PubChem BioAssay:
“And” between values parts separate entries of the source, which are not always exact repeats. Identical values can stand only once. The source made the active and inactive calls.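 How the source made its calls, unless noted: active means thallium flux through the channel raised or lowered by more than 3 SD from vehicle-only wells, actives on both sides; inactive means the rest.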

Key:
[1] = Wnt pathway potentiators raising nuclear beta-catenin – imaging, WNT3A-conditioned medium, mouse C2C12, NPC library, primary screen (AID 1117326; in the data active means nuclear beta-catenin stimulation mostly above about 4.2%, no sharp cut-off; inactive means mostly below about 10%); settings: stronger effect = higher value
[2] = stimulators of insulin release from INS-1E, primary screen, cell-based, 5 mM glucose, NPC library (AID 1117329;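 active means compound raises insulin release from rat beta cells at 5 mM glucose, no numeric limit stated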); settings: rat INS-1E insulin secretion, at 10 µM, stronger effect = higher value
[3] = growth inhibition of GSK3B-pretreated HCT116 cells – cell-based, CellTiter-Glo, 0.2 to 20 µM (AID 1117336;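 active means compounds lowering colon cancer cell viability after pretreatment blocking the GSK3B kinase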); settings: HCT116 viability after GSK3B inhibitor, at 20 µM, stronger effect = higher value
[4] = inhibition of endothelial tube formation, primary screen, imaging, VEGF stimulated, CD31 staining, tube area, NPC library (AID 1117340;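 active means compound that reduces growth-factor-driven endothelial tube area in a mixed cell culture, no cutoff stated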); settings: VEGF-stimulated ADSC/ECFC co-culture, at 10 µM, stronger effect = higher value
[5] = GLP1 release stimulators, primary, NCI-H716, NPC library (AID 1117341;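 active means compound raises GLP1 secretion from the human gut endocrine cells, with no numeric limit stated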); settings: NCI-H716 cells, at 10 µM, stronger effect = higher value
[6] = HCT116 colon cancer cell growth inhibition, primary screen, CellTiter-Glo luminescence, NPC library (AID 1117342;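 active means compounds that lower survival of HCT116 colon cancer cells in the luminescence readout, no numeric limit stated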); settings: at 20 µM (top of the series)
[7] = reduced SW480 viability measured with CellTiter-Glo, NPC library, primary (AID 1117343;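 active means compounds that lower viability of the colon cancer cells in the luminescence readout, with no numeric limit stated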); settings: CellTiter-Glo luminescence; at 20 µM (top of the series)
[8] = NPC library primary testing for decreased DLD-1 cell viability via CellTiter-Glo (AID 1117346;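 active means compounds that lower survival of DLD-1 colon cancer cells in the luminescence readout, no cutoff given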); settings: DLD-1 viability, CellTiter-Glo luminescence; at 20 µM (top of the series)
[9] = biological target: 6-phosphogluconate dehydrogenase, decarboxylating (Homo sapiens) (UniProt P52209); test: inhibition of human phosphogluconate dehydrogenase – biochemical, recombinant enzyme, NADPH absorbance, primary screen (AID 1159550;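 active means at least 20% inhibition of 6-phosphogluconate dehydrogenase activity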); settings: recombinant 6PGD, NADPH absorbance 341 nm; at 10 µM; stronger effect = higher value
[10] = modulation of C. elegans fzo-1 (AID 1259413; call rule not given here;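 further: fzo-1 mutant C. elegans worms in liquid wells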); settings: C. elegans fzo-1 modulator screen, mean read-out; stronger effect = higher value
[11] = EMT-state selective cytotoxicity in co-culture – imaging, PC-3E GFP, TEM4-18 mCherry, primary screen (AID 1345086;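 active means compounds killing one labelled cell type while sparing the other, by normalised counts and ratio limits, not self-fluorescent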;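 on all read-outs here: cells exposed to compound for 72 h before imaging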;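 on red/green cell ratio (normalised): normalised mesenchymal count divided by normalised epithelial count so high means epithelial killing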); settings: PC-3E GFP / TEM4-18 mCherry co-culture, imaging cell counts, at 1 µM; for red/green cell ratio (normalised): actives lie on both sides, counts scaled to control wells, 1 = unselective
[12] = MELAS cybrid and Rieske KO viability enhancers – cell-based, MELAS cybrids, Rieske KO mouse fibroblasts, CellTiter-Glo, primary screen (AID 1508586;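 active means mean z-score across replicates of 1.96 or higher in either the MELAS or the Rieske mutant cell line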;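 further: z relative to plate mean and SD of compound and empty wells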); settings: low glucose
[13] = biological target: Mitogen-activated protein kinase 7 (Homo sapiens) (UniProt Q13164); test: Gal4-ERK5 driven luciferase induction – cell-based, HTS, primary screen (AID 1508626;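 active means luciferase signal above three times the same-plate solvent-only control wells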;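 further: luciferase driven by Gal4-ERK5 fusion binding five Gal4 sites before minimal TATA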); settings: HeLa Gal4-ERK5 transactivation, 18 h, at 5 µM, stronger effect = higher value
F380Y = test: BK channel mutant inhibitors and activators – cell-based, U2OS BacMam, thallium flux, beta subunits, selectivity assay, profiling panel (AID 1259406); settings: U2OS BacMam BK variants, at 30 µM;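 further: initial slope of Thallos dye fluorescence rise after thallium is added; log ratio against the mean of 0.3% DMSO vehicle wells on the same plate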
F380Y/beta1 = test: as above; settings: U2OS BacMam BK variants, at 30 µM
F380Y/beta2Delta = test: as above; settings: U2OS BacMam BK variants, at 30 µM
[14] = biological target: NAD(+) hydrolase SARM1 (Homo sapiens) (UniProt Q6SZW1); test: blocking NAD cleavage by SARM1 SAM-TIR – cell lysate, NAD-Glo luminescence (AID 1508614;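 active means compound whose remaining NAD level is above about 45 nM, limit read from the data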); settings: SAM-TIR HEK293T lysate NADase, at 1 µM, stronger effect = higher value
[15] = growth inhibition, single agents and combos, ICB984, cell-based, cisplatin or BGB combos, synergistic combos for chromothripsis tumors (AID 1671451; call rule not given here;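 further: cells exposed for 96 hours before readout; 0% = vehicle DMSO and 100% = killing by high DMSO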); settings: ICB984 medulloblastoma cells, drug combinations, stronger effect = higher value
[16] = viability loss with induced miR-34 in A549 – imaging, A549 dox-inducible miR-34, nuclei and caspase counts, primary screen (AID 1347080;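 active means compounds whose cell count with miR-34 switched on is under 0.7 times the count with it off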); settings: A549 miR-34 inducible, Hoechst nuclei count, 48 h
[17] = measured here: epithelial PC-3E GFP cell survival
[18] = measured here: mesenchymal TEM4-18 mCherry cell survival
[19] = MELAS cybrid survival, CellTiter-Glo 48 h, stronger effect = higher value
[20] = Rieske KO mouse fibroblast survival, CellTiter-Glo 72 h
[21] = stronger effect = lower value, cell number ratio, induced over uninduced
[22] = measured here: relative caspase fold change +Dox/-Dox
[23] = measured here: total cells with miR-34 induction, stronger effect = lower value
[24] = measured here: total cells without miR-34 induction

6-phosphogluconate dehydrogenase, decarboxylating (Homo sapiens), sequence (P52209 whole entry, looked up): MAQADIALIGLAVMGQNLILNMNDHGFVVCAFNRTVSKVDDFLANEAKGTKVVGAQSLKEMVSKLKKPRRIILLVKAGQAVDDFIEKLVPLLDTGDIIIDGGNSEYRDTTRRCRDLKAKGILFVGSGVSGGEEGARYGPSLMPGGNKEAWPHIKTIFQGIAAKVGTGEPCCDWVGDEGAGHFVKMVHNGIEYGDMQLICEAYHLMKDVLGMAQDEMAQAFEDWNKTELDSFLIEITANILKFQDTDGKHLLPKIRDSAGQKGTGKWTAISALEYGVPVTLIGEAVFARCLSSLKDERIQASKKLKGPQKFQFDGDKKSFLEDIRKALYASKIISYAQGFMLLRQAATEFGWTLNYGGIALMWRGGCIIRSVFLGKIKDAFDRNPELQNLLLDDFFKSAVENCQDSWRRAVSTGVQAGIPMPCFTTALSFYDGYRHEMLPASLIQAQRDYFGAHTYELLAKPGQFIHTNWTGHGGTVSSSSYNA
Mitogen-activated protein kinase 7 (Homo sapiens), sequence (Q13164 whole entry, looked up, the tested form may be a part): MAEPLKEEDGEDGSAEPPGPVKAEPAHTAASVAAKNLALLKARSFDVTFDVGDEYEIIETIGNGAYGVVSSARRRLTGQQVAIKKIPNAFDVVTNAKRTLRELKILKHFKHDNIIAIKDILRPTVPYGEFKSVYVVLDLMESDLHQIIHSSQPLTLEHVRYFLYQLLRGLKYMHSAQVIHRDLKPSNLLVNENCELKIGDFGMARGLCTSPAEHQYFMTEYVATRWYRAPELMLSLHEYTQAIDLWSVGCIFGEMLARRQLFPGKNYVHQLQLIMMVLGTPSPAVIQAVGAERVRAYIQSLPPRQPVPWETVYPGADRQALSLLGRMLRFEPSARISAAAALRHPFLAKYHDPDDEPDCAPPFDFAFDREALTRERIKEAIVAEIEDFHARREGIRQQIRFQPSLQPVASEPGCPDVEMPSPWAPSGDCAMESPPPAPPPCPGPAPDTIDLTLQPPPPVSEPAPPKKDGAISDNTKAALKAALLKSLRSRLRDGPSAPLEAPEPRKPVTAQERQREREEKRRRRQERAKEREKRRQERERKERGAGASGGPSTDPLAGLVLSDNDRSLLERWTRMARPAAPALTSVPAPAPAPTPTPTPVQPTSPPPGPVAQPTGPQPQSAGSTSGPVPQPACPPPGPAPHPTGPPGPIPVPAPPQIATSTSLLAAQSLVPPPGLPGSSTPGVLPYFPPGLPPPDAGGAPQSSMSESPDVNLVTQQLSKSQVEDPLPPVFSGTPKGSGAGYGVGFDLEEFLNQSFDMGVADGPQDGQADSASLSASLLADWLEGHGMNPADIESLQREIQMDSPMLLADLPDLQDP
NAD(+) hydrolase SARM1 (Homo sapiens), sequence (Q6SZW1 whole entry, looked up): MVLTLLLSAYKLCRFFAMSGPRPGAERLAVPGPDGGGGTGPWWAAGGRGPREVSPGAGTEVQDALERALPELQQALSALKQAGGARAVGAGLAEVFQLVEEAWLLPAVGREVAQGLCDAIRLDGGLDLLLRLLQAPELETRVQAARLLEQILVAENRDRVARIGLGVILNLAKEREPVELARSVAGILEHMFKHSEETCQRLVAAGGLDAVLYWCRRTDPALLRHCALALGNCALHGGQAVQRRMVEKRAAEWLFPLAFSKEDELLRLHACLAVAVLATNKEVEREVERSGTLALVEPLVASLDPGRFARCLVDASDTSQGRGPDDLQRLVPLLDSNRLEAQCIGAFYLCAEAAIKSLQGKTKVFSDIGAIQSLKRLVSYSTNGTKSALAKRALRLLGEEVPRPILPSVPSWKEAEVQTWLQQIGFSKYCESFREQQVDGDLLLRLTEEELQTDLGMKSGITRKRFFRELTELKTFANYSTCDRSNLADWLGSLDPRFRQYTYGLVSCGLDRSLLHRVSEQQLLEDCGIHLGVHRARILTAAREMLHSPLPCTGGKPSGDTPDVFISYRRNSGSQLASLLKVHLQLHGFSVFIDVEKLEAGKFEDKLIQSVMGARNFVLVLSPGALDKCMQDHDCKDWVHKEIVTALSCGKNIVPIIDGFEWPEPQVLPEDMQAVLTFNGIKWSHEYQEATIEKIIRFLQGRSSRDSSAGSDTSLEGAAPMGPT

CN[C@H]1CC[C@@H](c2ccc(Cl)c(Cl)c2)c2ccccc21
inactive: nuclear beta-catenin stimulation ([1]; at 10 µM) 6.5% | insulin secretion stimulation [2] 11.8% | GLP1 secretion stimulation [5] 7.5% | inhibition [9] -2.43% | mean signal [10] 250 | red/green cell ratio (normalised) [11] 1.12 | z-score [12, 19] -0.257 | luciferase signal [13] 48 AU
-1.4%: nuclear beta-catenin stimulation ([1]; stimulation, at 2 µM)
0.309: z-score [12, 20]
0.93: normalised cell number [11, 17]
active: viability decrease [3] 98.7% | tube area decrease [4] 67.1% | inhibition of viability [6] 99.1% | viability decrease (inhibition) [7] 120% | viability decrease (inhibition) [8] 98% | log fold change Tl+ flux (F380Y) 0.286 and 0.195 | log fold change Tl+ flux (F380Y/beta1) 0.844 and 0.685 | log fold change Tl+ flux (F380Y/beta2Delta) 0.62 and 0.894
1.05: normalised cell number [11, 18]

CCn1cc(C(=O)O)c(=O)c2cc(F)c(N3CCN(C)CC3)cc21
1.38: normalised cell number [11, 18]
-18.1% and 6.69%: inhibition ([15]; BGB IC20 combo, at 0.005 µM)
1.2%: nuclear beta-catenin stimulation ([1]; stimulation, at 2 µM)
-41% and 21.2%: inhibition ([15]; cisplatin combo, at 0.05 µM)
-41% and 23.4%: inhibition ([15]; BGB IC40 combo, at 0.05 µM)
-34.1% and -14.2%: inhibition ([15]; cisplatin combo, at 5 µM)
-42.4% and -0.345%: inhibition ([15]; BGB IC40 combo, at 0.005 µM)
1.13: normalised cell number [11, 17]
-3.29% and -1.89%: inhibition ([15]; measured here: 5 uM single agent, at 5 µM)
-53.3% and -24%: inhibition ([15]; cisplatin combo, at 0.5 µM)
inactive: nuclear beta-catenin stimulation ([1]; at 10 µM) 3.6% | insulin secretion stimulation [2] -0.5% | viability decrease [3] -12.5% | tube area decrease [4] 25.6% | GLP1 secretion stimulation [5] 3.5% | inhibition of viability [6] -14.7% | viability decrease (inhibition) [7] -27.3% | viability decrease (inhibition) [8] -10.3% | inhibition [9] 5% | mean signal [10] 261 | red/green cell ratio (normalised) [11] 1.22 | remaining NAD [14] 10 nM | luciferase signal [13] 56 AU | inhibition ([15]; at 0.5 µM) -41.8% and -20.7% | log fold change Tl+ flux (F380Y) -0.0273 | log fold change Tl+ flux (F380Y/beta1) -0.000461 | log fold change Tl+ flux (F380Y/beta2Delta) -0.0112

CCc1cccc2c3c([nH]c12)C(CC)(CC(=O)O)OCC3 (centres undefined)
1.03: normalised cell number [11, 18]
-0.359: z-score [12, 20]
inactive: nuclear beta-catenin stimulation ([1]; at 10 µM) 0.9% | insulin secretion stimulation [2] -0.3% | viability decrease [3] -31.2% | tube area decrease [4] -16.6% | GLP1 secretion stimulation [5] -0.9% | inhibition of viability [6] 1.5% | viability decrease (inhibition) [7] -4.5% | viability decrease (inhibition) [8] -11.6% | inhibition [9] -23.2% | mean signal [10] 230 | red/green cell ratio (normalised) [11] 1.13 | z-score [12, 19] -0.968 | remaining NAD [14] 10 nM | luciferase signal [13] 164 AU | log fold change Tl+ flux (F380Y) 0.0338 | log fold change Tl+ flux (F380Y/beta1) 0.0385 | log fold change Tl+ flux (F380Y/beta2Delta) -0.0224
0.9: normalised cell number [11, 17]
0.3%: nuclear beta-catenin stimulation ([1]; stimulation, at 2 µM)

CCc1nc(N)nc(N)c1-c1ccc(Cl)cc1
69.7%: nuclear beta-catenin stimulation ([1]; stimulation, at 2 µM)
0.75: normalised cell number [11, 18]
0.731 and -0.178: z-score [12, 20]
inactive: insulin secretion stimulation [2] 1.3% | viability decrease [3] 18.7% | tube area decrease [4] 16.8% | GLP1 secretion stimulation [5] -0.3% | viability decrease (inhibition) [8] 35% | inhibition [9] 5.34% | mean signal [10] 234 | red/green cell ratio (normalised) [11] 0.84 | z-score [12, 19] -0.337 and 1.11 | remaining NAD [14] 10 nM | luciferase signal [13] 104 AU | log fold change Tl+ flux (F380Y) 0.0572 | log fold change Tl+ flux (F380Y/beta1) -0.116 | log fold change Tl+ flux (F380Y/beta2Delta) 0.0521
active: nuclear beta-catenin stimulation ([1]; at 10 µM) 72.4% | inhibition of viability [6] 56.7% | viability decrease (inhibition) [7] 95.5%
0.9: normalised cell number [11, 17]

CN(C)CCc1c[nH]c2ccc(C[C@H]3COC(=O)N3)cc12
inactive: nuclear beta-catenin stimulation ([1]; at 10 µM) 0.3% | insulin secretion stimulation [2] 1.2% | viability decrease [3] 14.8% | tube area decrease [4] -1.1% | GLP1 secretion stimulation [5] -0.5% | inhibition of viability [6] 13.1% | viability decrease (inhibition) [7] 26.5% | viability decrease (inhibition) [8] 24.6% | inhibition [9] 8.76% | mean signal [10] 245 | red/green cell ratio (normalised) [11] 0.98 | fold change [16, 21] 0.877 | z-score [12, 19] 0.816 | remaining NAD [14] 10 nM | luciferase signal [13] 32 AU | log fold change Tl+ flux (F380Y) 0.0506 | log fold change Tl+ flux (F380Y/beta1) 0.00826 | log fold change Tl+ flux (F380Y/beta2Delta) -0.0158
13300: cell count [16, 24]
1: normalised cell number [11, 18]
1.39: fold change [16, 22]
11600: cell count [16, 23]
-0.25: z-score [12, 20]
1.02: normalised cell number [11, 17]
1.8%: nuclear beta-catenin stimulation ([1]; stimulation, at 2 µM)

CC(C)(C)NCC(O)COc1cccc2c1C[C@H](O)[C@H](O)C2 (some centres undefined)
10900 and 12900: cell count [16, 24]
1.04: normalised cell number [11, 17]
inactive: nuclear beta-catenin stimulation ([1]; at 10 µM) 1.8% | insulin secretion stimulation [2] -1.2% | viability decrease [3] -26.3% | tube area decrease [4] 13.1% | GLP1 secretion stimulation [5] -1.3% | inhibition of viability [6] 4.4% | viability decrease (inhibition) [7] 2.8% | viability decrease (inhibition) [8] -5.7% | inhibition [9] 6.69% | mean signal [10] 269 | red/green cell ratio (normalised) [11] 1.06 | fold change [16, 21] 0.964 and 0.863 | z-score [12, 19] 0.625 | remaining NAD [14] 10 nM | luciferase signal [13] 100 AU | log fold change Tl+ flux (F380Y) 0.0119 | log fold change Tl+ flux (F380Y/beta1) 0.00674 | log fold change Tl+ flux (F380Y/beta2Delta) 0.0306
-0.345: z-score [12, 20]
1.1: normalised cell number [11, 18]
10500 and 11100: cell count [16, 23]
-0.2%: nuclear beta-catenin stimulation ([1]; stimulation, at 2 µM)
2.62 and 3.63: fold change [16, 22]

Cc1onc(-c2c(Cl)cccc2Cl)c1C(=O)N[C@@H]1C(=O)N2[C@@H]1SC(C)(C)[C@@H]2C(=O)O
inactive: nuclear beta-catenin stimulation ([1]; at 10 µM) 1.5% | insulin secretion stimulation [2] 1.5% | viability decrease [3] -15.4% | tube area decrease [4] 1.6% | GLP1 secretion stimulation [5] 0% | inhibition of viability [6] -4.23% | viability decrease (inhibition) [7] 18.3% | viability decrease (inhibition) [8] -11.8% | inhibition [9] -8.13% | mean signal [10] 230 | red/green cell ratio (normalised) [11] 1.32 | fold change [16, 21] 0.978 and 0.899 and 0.89 | z-score [12, 19] 0.18 | remaining NAD [14] 10 nM | luciferase signal [13] 36 AU | log fold change Tl+ flux (F380Y) 0.01 | log fold change Tl+ flux (F380Y/beta1) -0.0941 | log fold change Tl+ flux (F380Y/beta2Delta) -0.00879
10400 and 7750 and 11800: cell count [16, 23]
0.0231: z-score [12, 20]
1.67: normalised cell number [11, 18]
10700 and 8620 and 13200: cell count [16, 24]
0.333 and 1.39 and 0.886: fold change [16, 22]
1.3%: nuclear beta-catenin stimulation ([1]; stimulation, at 2 µM)
1.26: normalised cell number [11, 17]
